# Source: PubChem (National Center for Advancing Translational Sciences (NCATS))
# PTHR1 ag: PTHR1 (human) receptor agonism | Q03431 | HEK293 GP2 PTHR1 cells, GloSensor cAMP luminescence, 1 h | Potency, µM (doses to about 115 µM), without a hit: at the highest dose activation, usual class: activators | 410,000 compounds, 0.075% hits; further: nearly all actives have a fitted effect of over 55% in size
#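 HEK-293-derived GP2 cells expressing PTHR1 and a GloSensor cAMP reporter, 3,000/well, plated overnight, given luciferin plus IBMX (each 0.5 mM as added) for 1 h at 37 °C, then compound for 1 h at 37 °C. Luminescence was read after 15 min at room temperature.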
# RGS4 inhibitor: human RGS4 inhibition; Transcreener GDP fluorescence polarization, RGS4-accelerated GTP hydrolysis; Potency, µM (doses to about 114 µM), for the others: at the top dose activity change, negative = inhibition, hits mostly inhibitors; 390,000 compounds, 0.039% hits; AID 504845; further: on the % scale 0 is the no-effect control and ±100 the full control effect; nearly all actives have a fitted effect of over 75% in size
# Target sequence (P49798 whole entry, looked up): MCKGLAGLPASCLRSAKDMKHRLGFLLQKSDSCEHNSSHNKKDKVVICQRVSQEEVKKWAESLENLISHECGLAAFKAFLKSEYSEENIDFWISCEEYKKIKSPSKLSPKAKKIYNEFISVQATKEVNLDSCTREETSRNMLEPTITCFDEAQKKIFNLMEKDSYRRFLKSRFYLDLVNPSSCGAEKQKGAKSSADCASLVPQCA
#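 MLSMR compounds (23 nl, pin-transferred) preincubated 10 min at room temperature with a 500nM (2x) first reagent, then RGS4 at 900nM (2x) plus Transcreener GDP mix added; fluorescence polarization (620/688 nm) read before and after 90 min at 30 °C.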
# GLP1R cytotox: cytotoxicity in counter-screen for GLP-1R inverse agonists | HEK293 cAMP-luciferase reporter cells, luminescence, 24 h | Potency, µM (doses to about 38.3 µM), inactives show top-dose activity change, negative = inhibition, hits mostly inhibitors | 410,000 compounds, 0.13% hits;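 further: loss of luciferase light is scored as toxicity; on the % scale 0 is the no-effect control and ±100 the full control effect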
#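 Seeding density was 200 cells/uL; after overnight-length (12 h) culture, 23 nL compounds went on for 24 h at 37 °C. Readout used a luciferase detection reagent, luminescence taken after 12 min at room temperature.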
# GLP1R ag: activates the human GLP-1 receptor; P43220; HEK293 GLP-1R CRE-luciferase, luminescence, 4-6 h; cells express a hypersensitive GLP-1R form; Potency, µM (top dose mostly 45.6 µM), for the others: at the top dose activation, actives largely listed as activators; 380,000 compounds, 0.007% hits; AID 624172; further: % of control where 0% means no effect
# Target sequence (P43220 whole entry, looked up): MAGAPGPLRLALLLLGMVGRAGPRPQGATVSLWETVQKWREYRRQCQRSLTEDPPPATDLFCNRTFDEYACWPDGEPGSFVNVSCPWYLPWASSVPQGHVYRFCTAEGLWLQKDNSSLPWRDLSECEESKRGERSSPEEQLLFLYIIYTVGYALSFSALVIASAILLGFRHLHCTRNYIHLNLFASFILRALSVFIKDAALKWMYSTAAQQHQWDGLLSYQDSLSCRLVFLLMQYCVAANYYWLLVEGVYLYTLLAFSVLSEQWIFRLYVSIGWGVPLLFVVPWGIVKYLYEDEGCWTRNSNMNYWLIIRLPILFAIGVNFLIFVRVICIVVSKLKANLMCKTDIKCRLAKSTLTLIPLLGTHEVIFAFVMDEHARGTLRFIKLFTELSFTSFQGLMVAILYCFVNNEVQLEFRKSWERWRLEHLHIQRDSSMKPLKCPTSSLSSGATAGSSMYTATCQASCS
# GLP1R inv ag: acts as inverse agonist at human GLP-1 receptor; P43220; HEK293 GLP-1R CRE-luciferase, luminescence, 24 h; GLP-1R form is constitutively active; Potency, µM (top dose mostly 38.3 µM), inactives show top-dose activity change, negative = inhibition, most hits filed as inhibitors; 410,000 compounds, 1.6% hits; AID 624417; further: on the % scale 0 is the no-effect control and ±100 the full control effect; nearly all actives have a fitted effect of over 55% in size
#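 Inverse agonists were sought by their lowering of basal cAMP reporter luciferase output in HEK293 cells stably carrying constitutively active human GLP-1R, after 24 h compound treatment.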
# * = called active by the depositor; i = inactive; ? = inconclusive; nt = no result given; [ ] = dose if it differs, or a comment. The list is not random: actives were taken first. Their share in the collection is about 1.7%. The call rests on the fitted dose curve; in most records, active means well fitted curve in the direction sought with a large enough effect; inconclusive means small, poorly fitted or top-dose-only effect, or another doubt; inactive means no such curve, though single readings can be large; an effect the other way counts as inactive or inconclusive. Potency means the concentration at half of the fitted maximal effect.
SMILES,PTHR1 ag,RGS4 inhibitor,GLP1R cytotox,GLP1R ag,GLP1R inv ag
Cc1cc(C)c2nc(N3CCC(C(=O)N4CCN(C(=O)c5ccco5)CC4)CC3)sc2c1,-33%,-21%,-2%,2%,7.9µM*
O=C(COC(=O)c1ccco1)NC12CC3CC(CC(C3)C1)C2,i,6%,13%,-8%,-11%
Cc1onc(-c2ccccc2)c1C(=O)OCC(=O)Nc1ccc(Cl)cc1,-40%,8%,-8%,0%,11µM*
CCOC(=O)c1c(C)oc2nc(C)nc(NCc3cccc(Cl)c3)c12,i,-14%,-8%,nt,4%
COC(=O)[C@H](C)N(Cc1ccc(Cl)c(Cl)c1)S(=O)(=O)CCNC1CCCC1,i,11%,-2%,-4%,13µM*
N#CCSc1nnc(COc2cccc3ccccc23)n1-c1ccccc1,i,-15%,-28%,0%,0%
CC(=O)Nc1ccc(CNc2nc(NC(C)C)nc3cc(-c4ccccc4)sc23)cc1,-37%,nt,?,-13%,11µM*
CCN(CCCNC(=O)c1ccc(Sc2ccc(Cl)cc2)c(NC(C)=O)c1)c1ccccc1,-29%,-17%,-9%,nt,10µM*
COc1ccc(NC(=O)Nc2nnc(N(CC(C)C)CC(C)C)s2)c(OC)c1,-21%,-13%,-13%,nt,?
Cc1ccc(CNC(=O)C(C)n2nc(C)c3sc4ccccc4c3c2=O)cc1 (stereo not given),45µM*,-27%,-8%,nt,-10%
COc1ccccc1C(=O)NC(=O)COC(=O)Cc1ccc(F)cc1,?,42%,-1%,-9%,3%
CC(C)(C)C(=O)CSc1nc2ccsc2c(=O)n1Cc1ccccc1F,i,-38%,-5%,nt,13µM*
O=C(COC(=O)/C=C/c1ccccc1Cl)NC(=O)NCc1ccccc1,i,-3%,-24%,0%,14%
Cc1ccccc1OCC(=O)Nc1ccc(N2CCN(C)CC2)c(Cl)c1,-18%,4%,-4%,12%,4.5µM*
CCCNC(=O)c1ccc2c(c1)C1C3CCC(C3)C1C(c1ccccc1)N2 (stereo not given),8%[57.5 µM],-15%,-21%,-4%,?
COc1ccc(CCNC(=O)CCc2c(C)nc3cc(-c4ccccc4OC)nn3c2C)c(OC)c1,-17%,-14%,-1%,-3%,?
CCN(c1ccccc1)S(=O)(=O)c1ccc(Cl)c(NC(=O)CN2CCCCCC2)c1,-27%,-15%,0%,21%,1.6µM*
COc1ccc2cc(-c3cc(C(=O)O)c4ccccc4n3)ccc2c1,-12%[57.5 µM],3%,14%,-20%,2.2µM*
O=C(CN1C(=O)CSc2ccc(S(=O)(=O)N3CCCC3)cc21)NCc1ccccc1Cl,i,15%,4%,nt,-14%
COC(=O)C(=Cc1ccccc1[N+](=O)[O-])C(=O)OC,-94%,-10%,?,-4%,10µM*
O=C(Nc1cccc(C(F)(F)F)c1)Oc1ccc(Cl)c2cccnc12,i,10%,0%,-1%,13µM*
O=[N+]([O-])c1ccc(NN=Cc2cc(Br)ccc2O)nc1,-23%,-2%,?,11%,2.8µM*
O=c1c(-c2ccccc2)nc2ccccc2n1C(c1ccccc1)c1nc2ccccc2[nH]1 (stereo not given),-44%,nt,-22%,nt,1.6µM*
COc1cccc(Nc2sc(C(=O)c3ccc(Cl)cc3)c(N)c2C(=O)NCc2ccc(C)cc2)c1,-23%,6%,-14%,nt,?
S=c1[nH]nc(C2CCCCC2)n1/N=C/c1ccncc1,-17%,-2%,5%,-2%,1.8µM*
SMILES,PTHR1 ag,RGS4 inhibitor,GLP1R cytotox,GLP1R ag,GLP1R inv ag
O=C(/C=C\Nc1ccc2c(c1)OCO2)c1cccs1,-46%,-8%,-4%,-2%,2.2µM*
COc1cc(/C=N/NC(=O)CC2(C)OCCCO2)ccc1OCc1ccc(Cl)cc1Cl,-18%,0%,-3%,16%,?
O=C(CCCOc1ccc(Cl)cc1Cl)N/N=C/c1ccccc1,i,-21%,-16%,?,-22%
Fc1ccc(Nc2nnc(C(F)(F)F)s2)cc1,-28%,-13%,-22%,1%,?
CCCC(=O)Nc1nnc(SCC)s1,-15%,-31%,2%,1%,2%
CC(C)Oc1ccc(C(CCN)C2CCCCC2)cc1 (stereo not given),-9%,3%,?,-1%,10µM*
CCCN(CC(=O)Nc1ccccc1OC)C(=O)c1cc(-c2cccs2)nn1-c1ccccc1,-11%,-16%,10%,4%,11µM*
Cc1cccc(N(Cc2ccccc2)C(=O)Cc2ccc(S(=O)(=O)N3CCOCC3)s2)c1,-31%,-8%,14%,19%,?
CCCCCC(=O)O/N=C(\C)c1ccn(S(=O)(=O)c2ccccc2)c1,i,-41%,21%,9%,-2%
Cc1cccc(CC(C)NC(=O)c2cc(COc3ccc(C)c(C)c3)on2)n1 (stereo not given),-38%,1%,3%,4%,10µM*
Cc1ccc(-c2cc(C(F)F)n3ncc(C(=O)N4CCN(c5ccccn5)CC4)c3n2)cc1,-17%,5%,5%,1%,6.3µM*
CN(C)Cc1cc(C(C)(C)C)c(O)c(C(C)(C)C)c1,-6%[57.5 µM],1%[11.4 µM],-1%,-9%,-29%
CC1CCN(S(=O)(=O)c2ccc(NC(=O)CN3CCCC3)cc2)CC1,i,-9%,7%,10%,1.8µM*
CCCc1ccc(C(=O)NNc2cccc(C)c2)cc1,i,2%,?,12%,2.8µM*
Oc1cccc(/C=N/NC(=S)NCCN2CCOCC2)c1O,i,-8%,0%,14%,-3%
C/C(=N\NC(=O)c1cc(C)nc2ccccc12)c1ccncc1,-64%,8%,-33%,-1%,-17%
COc1cc(NC(=O)C(CC(C)C)NS(=O)(=O)c2ccc3c(c2)CCCC(=O)N3)cc(OC)c1 (stereo not given),i,-3%,4%,nt,17%
CCCN(CCC)C(=O)CSc1nnc2cc(C)c3ccccc3n12,i,4%,4%,nt,4%
O=c1[nH]c(=S)[nH]c2c1C(C1CCCCC1)OC(C1CCCCC1)C2 (stereo not given),-25%,nt,-1%,3%,-26%
CC(=O)Nc1ccc(S(=O)(=O)NC2CCCCCC2)cc1,i,25%,-2%,8%,13%
CC1(c2ccc3ccccc3c2)NC(=O)N(CC(=O)N2CCN(c3ccccc3O)CC2)C1=O (stereo not given),-29%,5%,1%,1%,11µM*
